Source: PubChem
Abeta yeast res – restores growth of yeast expressing A-beta42 peptide. hit rate 0.063% among 410,000. AID 1347071. Potency, µM (series often up to 46.1 µM), usual class: activators. yeast expressing A-beta42, growth rescue, OD600, 48 h; response scale: 0% DMSO, 100% iron-clioquinol control; also: nearly all actives have a fitted effect of over 55% in size
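Yeast growth medium received pinned compounds, then yeast cells expressing toxic A-beta were added; plates incubated at 30 C for 48 hr. Growth read as absorbance at 600 nm, normalized to DMSO and equimolar FeCl3 plus clioquinol controls.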
TDP-43 yeast inh – rescues yeast growth from TDP-43 toxicity. AID 652104. TDP-43 expressing yeast growth rescue, BacTiter-Glo, 24 h. hit rate 1.8% among 410,000. Potency, µM (highest dose often 46.1 µM), hits mostly activators; also: nearly all actives have a fitted effect of over 50% in size
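Growth rescue of TDP-43-toxic yeast measured as ATP luminescence (BacTiter-Glo). Cells grown to mid-log in raffinose, induced in galactose at OD600=0.02, exposed to compound 24 hr at 30 deg C.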
FUS yeast rescue – FUS proteinopathy suppression in yeast | hit rate 0.24% among 390,000 | AID 1347120 | S. cerevisiae FUS-expressing, growth rescue, OD600, 24 h | Potency, µM (highest dose often 76.6 µM), hits mostly activators; also: nearly all actives have a fitted effect of over 55% in size
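Steps: raffinose overnight preculture; dilution to OD 0.005 in 2% galactose minimal medium; compound addition (concentration series); 24hr at 30C, 99% humidity; absorbance read at 600 nm.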
aSyn yeast inh – alpha-synuclein toxicity inhibition in yeast; AID 652106; Yeast expressing alpha-synuclein, growth rescue, BacTiter-Glo, 24 h; hit rate 0.14% among 370,000; Potency, µM (top dose mostly 46.1 µM), most hits filed as activators; also: nearly all actives have a fitted effect of over 65% in size
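Galactose-induced alpha-syn yeast (OD600=0.02, raffinose-pregrown) + pinned cpd, 24 hr, 30 deg C; growth by BacTiter-Glo luminescence. Growth restoration scores as activation.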
Numbers stand for hits; – = inactive; ? = inconclusive; · = no result shown; [ ] = remark or other dose. Rows were chosen to be rich in hits. Some 2.1% of all compounds tested hit in one or more screens of this group. Calls follow the shape of the dose curve; as a rule, active = well fitted curve in the direction sought with a large enough effect; inconclusive = small, poorly fitted or top-dose-only effect, or another doubt; inactive = no such curve, though single readings can be large; an effect the other way counts as inactive or inconclusive.

SMILES	Abeta yeast res	TDP-43 yeast inh	FUS yeast rescue	aSyn yeast inh
Cc1cc(C)c(/C=N/NC(=O)c2nnn(-c3nonc3N)c2COc2ccc(F)cc2)c(C)c1	–	–	–	–
Cc1oc(-c2ccc(Cl)cc2)nc1CS(=O)CC(=O)NCc1cccs1 (stereo unspecified)	–	–	–	–
O=C(COC(=O)c1ccc2ncsc2c1)NCc1cccc(Cl)c1	–	28.2µM	–	–
O=[N+]([O-])c1nn(-c2ccc(Cl)cc2)n(O)c1=NCc1ccccc1Cl	–	?	–	–
Cc1cc(OC(=O)N2CCOCC2)cc(C)c1Cl	–	–	–	–
COc1ccc(Oc2nc(C)nc3c2oc2ccccc23)cc1	–	16µM	–	–
Cc1ccccc1CN1c2ccccc2S(=O)(=O)c2ccccc21	–	–	–	·
Cc1ccc(-c2nc(N)sc2-c2ccccc2)cc1C	–	16µM	·	–
CCOC(=O)c1ccc(-n2c(CCC(=O)O)ccc2-c2ccc(F)cc2)cc1	–	12.6µM	–	–
N/C(=N\OC(=O)c1ccc2ccccc2c1)c1ccc(Br)cc1	–	–	–	–
OCc1cn(-c2ccccc2)nc1-c1cc2ccccc2o1	–	16µM	–	–
CCNC(=O)n1nccc1C(C)Oc1ccc(Cl)cc1 (stereo unspecified)	–	11µM	–	–
O=S(=O)(NCC(c1ccco1)S(=O)(=O)c1cccs1)c1ccc(F)c(C(F)(F)F)c1 (stereo unspecified)	–	0.89µM	–	·
N/C(Cc1ccc(Cl)cc1Cl)=N\OC(=O)Cc1ccc(Cl)cc1	–	1.3µM	–	–
O=C(/C=C/c1ccccc1[N+](=O)[O-])OCC(=O)c1ccccc1	–	20µM	–	–
Nc1cccc2c1C(=O)N(Cc1cccc(Cl)c1)C2=O	–	20µM	–	?
CC(C)CNC(=O)COC(=O)c1cncc(Br)c1	–	–	4.5µM	–
COc1ccc(S(=O)(=O)Nc2ccc3c(c2)C(=O)N([C@H](C)CO)C[C@H](C)[C@@H](CN(C)C(=O)Nc2ccc(F)cc2)OCCCC[C@H](C)O3)cc1	–	–	25µM	–
Cc1cc(-c2csc(N)n2)c(C)n1Cc1ccco1	–	–	28µM	–
O=C1Nc2ccc(Br)cc2/C1=C/C1CC=CCC1 (stereo unspecified)	–	20µM	–	–
O=C(/C=C\c1ccccc1)Nc1ccc(NC(=O)c2ccco2)cc1	–	35µM	–	–
COc1ccccc1C(=O)OCc1cc(=O)n2c(C)csc2n1	–	35µM	–	·
COc1ccc(C(C)=O)cc1CC1(C)C(=O)Nc2ccc(OC(F)(F)F)cc21 (stereo unspecified)	–	–	?	–
O=C(COC(=O)CN1C(=O)c2ccccc2C1=O)Nc1cccc(F)c1	–	–	–	–
CCc1c(-c2n[nH]c(=S)n2Cc2ccccc2)csc1C	–	11µM	–	–
SMILES	Abeta yeast res	TDP-43 yeast inh	FUS yeast rescue	aSyn yeast inh
O=C(N/N=C/C(Br)=C/c1ccccc1)c1ccccc1F	–	14µM	–	–
Cc1c(C(=O)NCCO)sc2nc3n(c(=O)c12)CCC3	–	–	–	–
Clc1ccc(SCc2csc(N3CCOCC3)n2)cc1	–	–	–	–
O=c1nc2c(O)cccn2c2c1c(=O)[nH]c1ccccc12	–	–	–	–
COc1ccc(CCNC(=S)N(C)C)cc1OC	–	–[1.82 µM]	–	–
Cc1ccc(S(=O)(=O)N(C)CC(=O)O/N=C(\N)c2cccnc2)cc1	–	–	·	–
CC(C)n1c(SCC(=O)N2CCCCC2)nc2c1c(=O)n(C)c(=O)n2C	–	–	–	–
COn1c(C)c(C(C)=O)c2c3no[n+]([O-])c3ccc21	–	–	–	–
CCCCNC(=O)Cc1ccc(Br)cc1	–	–	–	–
O=C1c2ccccc2C(=O)N1Cc1ccccn1	–	–	–	–
CCCCCCCCN1C(=O)[C@H](CC(=O)N2CCSCC2)C[C@@]2(C(=O)OCC)CCCC=C12	–	–	?	–
CS(=O)(=O)N1CCCCC1c1cc(C(=O)NCc2ccc(F)cc2)no1 (stereo unspecified)	–	–	–	–
COc1ccc(C(=O)NNC(=O)C(Cc2ccc(O)cc2)NC(=O)c2ccccc2NC(=O)c2ccc(OC)cc2)cc1 (stereo unspecified)	–	–	–	–
O=C(CSc1nnc(-c2cc3ccccc3cc2O)n1Cc1ccco1)N1CCc2ccccc2C1	–	–	16µM	–
CC(=O)N1CCc2cc(S(=O)(=O)NC(CC(C)C)C(=O)NCc3ccccc3)ccc21 (stereo unspecified)	–	–	–	·
N#Cc1nc(-c2cccs2)oc1NCCc1ccccc1	–	–	–	–
CCCCCc1nc2c(=O)n(C)c3ccccc3c2o1	–	?	–	–
Cc1nn(-c2ccccc2)c(Cl)c1CN(C(=O)CCl)c1ccc(Cl)cc1	–	20µM	·	–
Cc1ccc(S(=O)(=O)Nc2ccc(C(=O)N3CCN(c4ccccc4O)CC3)cc2)cc1[N+](=O)[O-]	–	–	12.6µM	–
COc1ccc(-c2nc(C(=O)Nc3cccc(C(C)=O)c3)nn2-c2ccc(Cl)cc2)cc1	–	–	?	·
Cc1nc2ccc(NS(=O)(=O)c3ccccc3Cl)cc2s1	–	18µM	–	–
CO[C@H]1C=CO[C@@]2(C)Oc3c(C)c(O)c4c(O)c(c(C=NN5CCN(C)CC5)c(O)c4c3C2=O)NC(=O)C(C)=CC=C[C@H](C)[C@H](O)[C@@H](C)[C@@H](O)[C@@H](C)[C@H](OC(C)=O)[C@@H]1C	–	–	18µM	–
Oc1ccccc1-c1nc(/C=C/c2ccccc2Cl)nn1-c1ccccc1	–	–	–	–
COc1cccc(-c2nn(C)c3sc(C(=O)Nc4ccc5c(c4)OCCO5)cc23)c1	–	–	–	–
COc1ccccc1NC(=O)Nc1nn(C)c2cccc(N(C)C)c12	–	20µM	?	–
SMILES	Abeta yeast res	TDP-43 yeast inh	FUS yeast rescue	aSyn yeast inh
C=CCn1c(NCCc2ccccc2)nc2c1c(=O)n(C)c(=O)n2C	–	–	–	–
Cc1ccc(Nc2c([N+](=O)[O-])c(=O)n(C)c3ccccc23)cc1	–	?	–	–
CCC1C/C(=C\c2cc(OC)c(OC)cc2OC)C(=O)/C(=C/c2cc(OC)c(OC)cc2OC)C1 (stereo unspecified)	–	–	?	–
CCOC(=O)c1cnc2ccc(OCC)cc2c1N(C)Cc1ccccc1	–	22µM	–	–
COc1ccc(NC(=O)O/N=C2/CCCc3ccc(OC)cc32)cc1	–	14µM	–	–
COCCCNc1ccn2nc(-c3cccc(OCc4ccccc4)c3)cc2n1	–	?	?	–
